Compound activity deposited in PubChem BioAssay by Broad Institute.
The full list was thinned out, with hits kept by preference.
MITF inhib: inhibitors of MITF | TRPM1 promoter luciferase, luminescence, 24 h | inhibition, % (concentration not given with the values) | hit rate 0.28% among 37,000; in the data active = inhibition above about 85%; inconclusive = no clear call, values can overlap the other calls; inactive = below about 68%;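 note: human melanocyte line stably carrying TRPM1 promoter luciferase reporter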
YB-1 expression: YB-1 expression inhibition | U2OS, qRT-PCR YB-1 vs CDIP delta delta Cp, 16 h; stronger effect = higher value; zero = DMSO, each unit about twofold | delta delta Cp (YB-1 minus CDIP) (concentration not given with the values) | hit rate 0.37% among 30,000 | AID 434959;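 active = delta delta Cp rounded down to an integer at or above 3, about 3 SD of DMSO wells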;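 note: higher means less YB-1 transcript or more CDIP transcript relative to DMSO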
Shh pathway inh: blocks Sonic Hedgehog signaling. Shh-LIGHT2 Gli-luciferase reporter, 30 h. inhibition, % (no concentration beside the values). hit rate 2.1% among 22,000;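 active = mean inhibition across valid replicates above about 65%, limit read from the data; inconclusive = mean under the limit, yet half or more replicates past it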;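 note: pathway switched on by Shh-conditioned medium diluted 1 in 25 in low serum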
Large screens that a line does not name were inactive.

COc1ccc2c(c1)C(C)(CC#N)C(=O)N2C (stereo not given)	none
N#C/C(=C/c1ccc(O)c(O)c1)C(=O)OC/C=C/c1ccccc1	Shh pathway inh inconclusive
CCOC(=O)c1c(CNC(C)C)oc2ccc(OC)cc12	YB-1 expression 10
CN1CCc2c(-c3cccs3)nc(OCc3ccccc3Br)c(C#N)c2C1	Shh pathway inh 65
Cn1c(SCC(N)=O)nnc1-c1ccc(C(C)(C)C)cc1	none (no result: YB-1 expression, Shh pathway inh)
COc1ccc2c(c1)O[C@@H]1COc3cc(OC)c(OC)cc3[C@@H]1C2=O	MITF inhib 110
CC(=O)OC1/C=C(/C(=O)O)CC/C=C(/C)C(=O)/C=C\C1(C)C (stereo not given)	Shh pathway inh 65
CCCCc1c(-c2ccc(O)cc2)[nH]c2nccnc12	YB-1 expression 3.3
C=CC(C)(C)c1c2c(c(O)c3c(=O)c4ccc(O)c(O)c4oc13)C=CC(C)(C)O2	MITF inhib inconclusive, Shh pathway inh 93
CCOc1cc(/C=C2/SC(=N)N(c3nccs3)C2=O)ccc1OCCN1CCOCC1	none
C=C(C)[C@@H]1Cc2c(ccc3c2O[C@H]2COc4cc(OC)c(OC)cc4[C@@]2(O)C3=O)O1	none
COc1c(-c2ccccc2)oc2c(CC=C(C)C)c3c(c(OC)c2c1=O)C=CC(C)(C)O3	none
COc1cccc2c1C(=O)c1c(O)c3c(c(O)c1C2=O)C[C@@](O)(C(C)=O)C[C@@H]3O[C@H]1C[C@H](N)[C@H](O)[C@H](C)O1	Shh pathway inh 99
N#CC1CN(CCc2ccccc2)CN(CCc2ccccc2)C1	Shh pathway inh 69
O=C(Oc1ccc(-c2ccccc2)cc1)c1cccs1	none
CCC(C)c1ccc(NC(=O)c2ccc(N(CC)CC)cc2)cc1 (stereo not given)	none
COc1c(Cc2ccccc2O)c(O)c(Cc2ccccc2O)c(O)c1C(=O)CCc1ccccc1	MITF inhib 91, Shh pathway inh 89
CC(=O)N1c2ccccc2C(C)(c2ccccc2)CC1(C)C (stereo not given)	none
CCCCN1C(=O)/C(=C2\SC(=Nc3ccc(Cl)cc3)N(C)C2=O)c2ccccc21	none
C[C@H]1CC2C([C@@H](O)C[C@@]3(C)C2CC[C@]3(O)C(=O)CO)[C@@]2(C)C=CC(=O)C=C12 (stereo not given in full)	none
COc1cc2c(cc1OC)[C@@H]1C(=O)c3ccc4c(c3O[C@@H]1CO2)CCC(C)(C)O4	MITF inhib inconclusive, Shh pathway inh 94
Cn1c(SCc2ccc(C(F)(F)F)cc2)nnc1-c1ccc(OCC(F)(F)F)nc1	Shh pathway inh 74
CC(C)CC1C(=O)N2CCC[C@H]2C2(O)O[C@](NC(=O)C3C=C4c5cccc6[nH]c(Br)c(c56)C[C@H]4N(C)C3)(C(C)C)C(=O)N12 (stereo not given in full)	none
CCOC(=O)c1c(C(C)(C)C)oc2ccc(OCC(=O)OC)cc12	none
Cc1cccc(C)c1Nc1nc2c(C)cc(C)c(C)c2s1	none
C[C@@H]1O[C@@H](Oc2ccc(-c3coc4cc(O[C@@H]5O[C@@H](C)[C@H](O)[C@@H](O)[C@H]5O)cc(O)c4c3=O)cc2)[C@H](O)[C@H](O)[C@H]1O	none
Oc1cc(O)cc(/C=C/c2ccc(O)c(O)c2)c1	MITF inhib 94, Shh pathway inh 82
O=C1NCC2(CCN(CCc3ccccc3)CC2)O1	none
C=C1C(=O)O[C@H]2C1CCC(C)=C1C(=O)C=C(C)[C@@H]12 (stereo not given in full)	none
COc1c(C)c(O)c(C)c(O)c1C(=O)CCc1ccccc1	none
N#Cc1ccc(CSc2nc(-c3cccs3)c3c(c2C(=O)O)CCCC3)cc1	Shh pathway inh inconclusive
COC(=O)C1=C(NC(=O)c2cccc(Cl)c2)CCS1	none
CC(C)C[C@H]1C(=O)N2CCC[C@H]2[C@]2(O)O[C@](NC(=O)[C@@H]3C=C4c5cccc6[nH]c(Br)c(c56)C[C@H]4N(C)C3)(C(C)C)C(=O)N12	Shh pathway inh 83
C[C@H]1C[C@@H]2[C@H]([C@@H](O)C[C@@]3(C)[C@H]2CC[C@]3(O)C(=O)CO)[C@@]2(C)C=CC(=O)C=C12	Shh pathway inh 70
COc1ccc2c(c1)OCC(Cc1ccc(OC)c(OC)c1)C2=O (stereo not given)	none
C[C@H]1CN([C@@H](C)CO)C(=O)c2cc(NC(=O)CCN3CCOCC3)ccc2O[C@H]1CN(C)S(=O)(=O)c1ccccc1	none
CC1CN(S(=O)(=O)c2cccc(C(=O)O)c2)CC(C)O1 (stereo not given)	none
N#CC1=C(N)Nc2onc(-c3cccc(O)c3)c2C1c1ccccc1 (stereo not given)	none
